TDP1 cell CPT: qHTS for Inhibitors of human tyrosyl-DNA phosphodiesterase 1 (TDP1): qHTS in cells in presence of CPT. AID 686979, 2013. chicken DT40 Tdp1-/-;hTDP1 cells + 20 nM CPT, ATP luminescence, 48 h. Potency, µM (doses to about 46.2 µM), for the others: at the top dose activity change, negative = growth inhibition, most hits filed as inhibitors. 420,000 compounds, 12% hits; further: potency means the concentration at half of the fitted maximal effect; nearly all actives have a fitted effect of over 55% in size
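Chicken DT40 Tdp1-/- cells complemented with human TDP1, 400 cells/well, exposed to compounds plus 20 nM camptothecin for at least 48 h at 37 C; viability read as ATP content by CellTiter-Glo luminescence.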
DT40 TDP1 no CPT: qHTS for Inhibitors of human tyrosyl-DNA phosphodiesterase 1 (TDP1): qHTS in cells in absence of CPT | 420,000 compounds, 15% hits | AID 686978, 2013 | Potency, µM (top dose mostly 46.2 µM), for inactives: at the top dose activity change, negative = growth inhibition, most hits filed as inhibitors | DT40 Tdp1-/- hTDP1 cells, no CPT, ATP luminescence, 48 h; further: potency means the concentration at half of the fitted maximal effect; nearly all actives have a fitted effect of over 55% in size
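A cellular qHTS used chicken DT40 cells lacking endogenous Tdp1 but carrying stably transfected human TDP1. Compounds were applied without camptothecin, and cell growth kinetics were judged by ATP-dependent luminescence after ≥48 hr.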
ALOX12 inh: Primary qHTS assay for inhibitors of human arachidonate 12S-lipoxygenase (ALOX12): Round 2 | Potency, µM (top dose mostly 108 µM), for the others: top-dose activity change, negative = inhibition, hits mostly inhibitors | AID 1671190, 2021 | purified 12hLO, xylenol orange hydroperoxide absorbance | 580,000 compounds, 1.1% hits; further: potency means the concentration at half of the fitted maximal effect
Target sequence (P18054 whole entry, looked up): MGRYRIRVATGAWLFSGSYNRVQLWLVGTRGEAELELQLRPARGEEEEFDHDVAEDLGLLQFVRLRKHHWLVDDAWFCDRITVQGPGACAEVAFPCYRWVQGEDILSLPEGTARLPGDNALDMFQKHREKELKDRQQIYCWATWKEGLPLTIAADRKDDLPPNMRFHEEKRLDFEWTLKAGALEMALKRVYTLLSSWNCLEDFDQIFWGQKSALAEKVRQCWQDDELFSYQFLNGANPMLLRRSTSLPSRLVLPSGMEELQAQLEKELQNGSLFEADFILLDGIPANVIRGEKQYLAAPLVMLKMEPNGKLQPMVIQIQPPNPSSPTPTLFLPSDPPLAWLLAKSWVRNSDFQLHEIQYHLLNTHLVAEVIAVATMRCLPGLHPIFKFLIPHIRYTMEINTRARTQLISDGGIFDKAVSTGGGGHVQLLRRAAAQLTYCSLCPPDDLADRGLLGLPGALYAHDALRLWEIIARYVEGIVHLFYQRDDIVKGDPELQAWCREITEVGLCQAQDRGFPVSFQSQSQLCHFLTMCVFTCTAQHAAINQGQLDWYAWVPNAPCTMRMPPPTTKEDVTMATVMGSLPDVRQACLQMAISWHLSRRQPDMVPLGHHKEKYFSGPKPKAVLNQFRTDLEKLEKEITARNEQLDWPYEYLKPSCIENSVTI
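Purified human 12hLO at 150 nM in 25 mM Hepes, 0.01% Triton X-100, pH 7.0, preincubated 15 min at room temperature with compound. Reaction started with 40 uM arachidonic acid, 30 min at room temperature. Hydroperoxide measured by Fe-xylenol orange, 573/405 nm absorbance ratio.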
IL-1B inflam inh: qHTS for Inhibitors of Inflammasome Signaling: IL-1-beta AlphaLISA Primary Screen | THP-1 LPS/ATP IL-1B secretion, AlphaLISA, 16 h; hits give low values | 360,000 compounds, 4.7% hits | AID 743279, 2014 | activity change, % at 57.5 µM; in the data active means activity change below about -50%; inconclusive means mostly about -30% to -49%
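THP-1 cells pretreated 1 hr with compounds (up to 57.5 uM final), then stimulated with LPS (250 ng/mL final) plus ATP (1.25 mM final); secreted IL-1B measured by AlphaLISA after 16 hr, decreased signal indicating inhibition.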
HT1080-NT tox: qHTS for induction of synthetic lethality in tumor cells producing 2HG: qHTS for the HT-1080-NT fibrosarcoma cell line; HT-1080-NT fibrosarcoma viability, CellTiter-Glo ATP luminescence, 48 h; Potency, µM (top dose mostly 46.1 µM), for the others: at the highest dose activity, negative = less viability, hits mostly cytotoxic; 360,000 compounds, 1.6% hits;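 further: NT is the 2HG producing partner of a matched IDH1 knockdown line; potency means the concentration at half of the fitted maximal effect; 0% = DMSO-treated cells and -100% = media-only wells without cells; nearly all actives have a fitted effect of over 55% in size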
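Fibrosarcoma NT cells, 750 per well in 5% FBS RPMI, were exposed to compound for 48 hours. Viability: CellTiter-Glo luminescence.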
HT1080 IDH1KD tx: qHTS for induction of synthetic lethality in tumor cells producing 2HG: qHTS for the HT-1080-IDH1KD cell line. Potency, µM (titrated, usually from 46.1 µM), for the others: top-dose activity, negative = toxicity, usual class: cytotoxic. AID 686971, 2013. 360,000 compounds, 2% hits. HT-1080 IDH1 knockdown viability, ATP luminescence, 48 h;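 further: potency means the concentration at half of the fitted maximal effect; 0% = DMSO wells and -100% = cell-free medium wells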
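Using the IDH1-knockdown HT-1080 line run in the same batch and compound series as the NT line, viability after 48 h at 37 °C was determined by CellTiter-Glo luminescence and expressed as % activity.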
* marks the source's active call; other numbers are inactive results; ? = inconclusive; nt = not tested or not shown; [ ] = dose if it differs, or a comment. Only a selection was taken, and hits are over-represented in it overall. Unless noted, the call rests on the fitted dose curve; in most records, active means well fitted curve in the direction sought with a large enough effect; inconclusive means small, poorly fitted or top-dose-only effect, or another doubt; inactive means no such curve, though single readings can be large; an effect the other way counts as inactive or inconclusive. Unless noted, on the % scale 0 is the no-effect control and ±100 the full control effect.

SMILES | TDP1 cell CPT | DT40 TDP1 no CPT | ALOX12 inh | IL-1B inflam inh | HT1080-NT tox | HT1080 IDH1KD tx
O=C(NCc1ccccc1)c1ccc(CSc2nc3cccnc3n2Cc2ccccc2F)cc1 | ? | 18.4µM* | ? | nt | nt | nt
O=C(C1CC(=O)N(c2n[nH]c3ccccc23)C1)N1CCN(CCc2ccncc2)CC1 (stereo unspecified) | nt | nt | 23.2% | nt | nt | nt
CCn1cc(C(=O)NCCC(C)C)c(=O)c2cc(F)c(N3CCN(C(=O)c4ccco4)CC3)cc21 | 16.4µM* | 18.4µM* | -25.8% | -14.6 | -1.2% | -2.6%
O=C(CCl)Nc1ccc(S(=O)(=O)Nc2nccs2)cc1 | ? | ? | -15.0% | ? | ? | 13µM*
COCc1c(C(=O)NCCOc2ccc(Cl)cc2)oc2ccccc12 | 25.9µM* | 23.1µM* | 24.5% | 3.3 | -5.7% | 0.0%
COC(=O)c1cn(C(=O)c2ccc(C)c(C)c2)c2ccccc12 | ? | 20.6µM* | 20.7% | 0.0 | -13.1% | 15.4%
O=C(Nc1ccc2nc3n(c(=O)c2c1)CCCC3)c1cc([N+](=O)[O-])ccc1F | 2.06µM* | 1.84µM* | nt | -104.9* | -19.8% | ?
COC(=O)CN1C(=O)C(O)(CC(=O)c2ccc(Cl)cc2)c2ccccc21 (stereo unspecified) | ? | ? | 12.8% | 17.4 | ? | 0.8%
CNC(=O)N1CCC(C2CCN(C(=O)Cc3ccc(OC)c(Cl)c3)C2)CC1 (stereo unspecified) | nt | nt | 39.4% | nt | nt | nt
O=C(NNS(=O)(=O)c1ccccc1)c1cnn(-c2ccccc2)c1-n1cccc1 | 8.2µM* | 11.6µM* | 0.0% | -0.5 | ? | 1.4%
CCCCN(Cc1ccccc1)c1ccc(NS(=O)(=O)c2ccc(C(C)(C)C)cc2)cc1C(=O)O | nt | nt | 14.1µM* | nt | nt | nt
Cc1cc(C)c2[nH]c(=O)c(CN(Cc3nnnn3C3CCCC3)C3CCCCC3)cc2c1 | -7.3% | -15.0% | nt | -3.5 | 6.4% | 19.2%
COc1cccc(OCC(=O)c2ccc3c(c2)N(CCCC(=O)NCc2ccccc2)C(=O)CO3)c1 | nt | nt | 2.5% | nt | nt | nt
COc1ccc2nc(C(F)(F)Cl)c(C#N)c(N)c2c1 | ? | ? | -77.0% | -72.5* | -9.6% | -18.2%
Oc1ccc(Nc2nc(-c3cccnc3)cs2)cc1 | 20.6µM* | 23.1µM* | nt | ? | -6.1% | -11.5%
Cc1nc2c3cc(F)ccc3n(Cc3ccccc3F)c2s1 | 7.31µM* | ? | -16.1% | 8.0 | 20.6µM* | 18.4µM*
COc1ccc(Cc2c(C3CCCCC3)nc3c(C)cc(Br)cn23)c(C)c1 | 2.59µM* | 2.59µM* | ? | 6.3 | ? | ?
CCNC(=S)N(CCc1c(C)[nH]c2ccccc12)Cc1cccnc1 | ? | ? | 27.4% | 21.8 | -0.4% | 0.6%
Cn1cc(/C=C(\NC(=O)c2ccco2)C(=O)NCCO)c2ccccc21 | nt | nt | 0.9% | nt | nt | nt
Cc1ccc(OCC(O)CNC(C)c2ccccc2)cc1C (stereo unspecified) | ? | -104.3% | -14.6% | -22.9 | 0.4% | -21.5%
CSc1ccc(NC(=O)Cc2cc(Cl)c3c(c2)OCCCO3)cc1 | nt | nt | 4.2% | nt | nt | nt
CC(Oc1ccc(F)cc1Cl)C(=O)NN (stereo unspecified) | nt | nt | 37.7% | nt | nt | nt
Cc1nn2cc(-c3cccc(Cl)c3)cnc2c1Br | ? | 5.8µM* | 10.0% | 9.6 | -20.2% | ?
COCCc1nncn1C1CCN(C(=O)c2ccc(Br)cc2)CC1 | nt | nt | 42.8% | nt | nt | nt
Cc1onc(-c2ccccc2)c1C(=O)N1CCCC1 | 1.6% | 0.4% | 482.2% | -2.3 | 21.7% | 2.7%
SMILES | TDP1 cell CPT | DT40 TDP1 no CPT | ALOX12 inh | IL-1B inflam inh | HT1080-NT tox | HT1080 IDH1KD tx
COC(=O)c1cccc(CSC(C)C(=O)NCC(C)C)c1 (stereo unspecified) | nt | nt | -10.4% | nt | nt | nt
CCN1CCN(CCCNC(=O)c2ccc3c(c2)NC(=O)/C(=C\c2cccc(C)c2)S3)CC1 | 16.4µM* | ? | ? | -86.7* | ? | 6.9%
CCCc1nnc(NC(=O)c2cn(CC)c3cc(N4CCN(C)CC4)c(F)cc3c2=O)s1 | 14.2% | ? | 52.0% | 0.0 | 3.0% | 11.8%
CC(=O)N1CCN(S(=O)(=O)c2cccc(C(=O)NC3CC3)c2)CC1 | 23.1% | 0.9% | 93.1% | 5.1 | -2.3% | -5.1%
COc1ccc(N(C)C(=O)c2cc3c(s2)-c2c(C)cccc2OC3)c(OC)c1 | ? | 20.6µM* | 0.0% | -7.0 | -8.8% | -20.8%
CC(CCc1ccccc1)NC(=O)CN1C(=O)NC2(CCCCC2C)C1=O (stereo unspecified) | -0.8% | -27.7% | 4.8% | 4.5 | 12.1% | -0.2%
Cc1ccc(Cn2c(CCNc3nc(-c4ccc(Cl)c([N+](=O)[O-])c4)cs3)nc3cc(Cl)c(Cl)cc32)cc1 | ? | ? | ? | 27.4 | -7.7% | -12.2%
COc1cccc(C2CC(=O)Nc3cc(C)c(C)cc32)c1 (stereo unspecified) | ? | 14.6µM* | -2.6% | 37.9 | ? | -25.1%
O=C(c1cc2c(s1)-c1ccccc1OC2)N1CCc2ccccc2C1 | 11.8% | -6.9% | 22.4% | -13.4 | 3.9% | 6.2%
